Screening results as filed in PubChem BioAssay.
NadD inh: blocks S. aureus nicotinate mononucleotide adenylyltransferase | purified NadD enzyme, colorimetric absorbance read-out | inhibition, % at 20 µM | 0.78% of 360,000 active | AID 602399; in the data active = inhibition above about 26%
GRK2 inh: blocks RNA aptamer binding to human GRK2; P25098; 0.59% of 330,000 active; AID 488847; inhibition of aptamer binding, % at 10 µM; bead flow cytometry, FAM-aptamer displacement from GRK2;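 active = inhibition of aptamer binding above 40%, roughly 3 SD of noise, on plates passing a quality check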;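 note: median bead fluorescence of bound FAM aptamer so fluorescent compounds give negative values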
Target sequence (P25098 whole entry, looked up): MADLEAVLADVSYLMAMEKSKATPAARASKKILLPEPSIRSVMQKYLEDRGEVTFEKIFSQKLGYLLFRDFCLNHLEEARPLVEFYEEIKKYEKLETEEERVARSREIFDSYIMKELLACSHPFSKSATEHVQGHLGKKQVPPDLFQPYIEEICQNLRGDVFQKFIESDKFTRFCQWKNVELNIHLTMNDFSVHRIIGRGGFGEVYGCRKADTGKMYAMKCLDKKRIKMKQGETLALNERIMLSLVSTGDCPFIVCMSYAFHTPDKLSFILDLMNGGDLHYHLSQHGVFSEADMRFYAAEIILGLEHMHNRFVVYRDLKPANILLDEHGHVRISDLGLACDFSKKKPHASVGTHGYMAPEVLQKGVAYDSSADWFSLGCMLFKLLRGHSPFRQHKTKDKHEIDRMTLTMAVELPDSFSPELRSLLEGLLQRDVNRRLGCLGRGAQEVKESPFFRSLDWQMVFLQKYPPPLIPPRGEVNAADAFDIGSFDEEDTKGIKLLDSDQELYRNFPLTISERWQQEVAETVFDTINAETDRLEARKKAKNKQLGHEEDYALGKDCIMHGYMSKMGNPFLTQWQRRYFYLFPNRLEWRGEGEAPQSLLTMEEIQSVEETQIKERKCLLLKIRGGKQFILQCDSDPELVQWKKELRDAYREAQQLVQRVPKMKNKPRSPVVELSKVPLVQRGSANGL
PP1 counter: PP1-alpha (human) inhibition in PP5 counter-screen; P62136; purified PP1alpha, OMFP fluorescence; inhibition, % at 6.7 µM; 0.9% of 320,000 active;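 active = inhibition above the mean inhibition of all tested compounds plus 3 SD, computed separately for each screening campaign, cut at about 15% in these data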
Granule exo inh: lytic granule exocytosis inhibition | TALL-104 LAMP-1 surface exposure, flow cytometry; cells stimulated with thapsigargin and PMA | inhibition, % at 10 µM | 0.66% of 360,000 active | AID 651702;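 active = inhibition above about 55%, limit read from the data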
Beta2AR agonist: human beta-2 adrenergic receptor agonism by FAP | P07550 | Am2.2-beta2AR cells, FAP receptor internalization, flow cytometry | response, % (concentration not given with the values) | 0.43% of 340,000 active;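 active = response above a set limit, near 3 SD of response in nonfluorescent compounds, cut at about 42% in these data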
GRK2 CP1: confirmation of human GRK2 inhibitors displacing RNA aptamer; shares compounds with GRK2 inh; bead-bound GRK2, FAM-aptamer displacement, flow cytometry; aptamer displacement, % at 10 µM; 4% of 2,000 active; AID 504451;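 active = aptamer displacement above 40%, near three times the noise of non-fluorescent compounds, on plates passing quality checks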;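 note: negative values mostly reflect intrinsic compound fluorescence rather than true enhancement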
Aptamer quench: counter-screen for GRK2 aptamer inhibitors: fluorescent aptamer quenchers; fluorescence change (kMESF span), kMESF (concentration not given with the values); Fluorescent RNA aptamer beads, quenching, flow cytometry; stronger effect = higher value; 110 tested, under 10 active; AID 504521; shares compounds with GRK2 inh;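 active = compounds whose bead fluorescence drops by more than 37 kMESF across the dose range, marking them as dye quenchers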
Aptamer quench SP: quenches fluorescent RNA aptamer, GRK2 hit artifact | AID 504580 | 2,000 tested, under 10 active | shares compounds with GRK2 inh | Carboxyfluorescein RNA aptamer on beads, flow cytometry quenching; stronger effect = lower value | fluorescence response (% of DMSO), % at 10 µM;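 active = compounds that quench the bead-bound fluorescent RNA probe, cutting fluorescence to under half of the solvent control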;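 note: counterscreen run without GRK2 so only probe quenching by compound is measured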
GRK2 confirm 2: human GRK2 inhibition confirmation, cherry pick 2 | shares compounds with GRK2 inh | bead-bound GRK2, FAM-aptamer displacement, flow cytometry | inhibition of aptamer binding, % at 10 µM | 360 tested, under 10 active | AID 504782;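 active = inhibition of aptamer binding above 40%, about triple the noise seen with nonglowing compounds, on plates passing quality control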;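 note: negative values mostly come from compounds that fluoresce themselves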
FAM quench CP2: quenches fluorescent RNA aptamer, GRK2 hit artifact; AID 588494; 360 tested, under 10 active; fluorescence response vs DMSO, % at 10 µM; carboxyfluorescein RNA aptamer beads, flow cytometry quenching; stronger effect = lower value; shares compounds with GRK2 inh;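 active = response vs DMSO under 50%, meaning signal dropped by over half, treated as fluorescence quencher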;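 note: labelled aptamer on streptavidin beads without GRK2 as a quench counter-screen; 100% = bead fluorescence of DMSO wells and lower means quenching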
FAM quench DR: aptamer fluorescence quenching in GRK2 powder counter-screen; shares compounds with GRK2 inh; Bead-bound FAM RNA aptamer fluorescence quenching, flow cytometry; stronger effect = lower value; fluorescence ratio to DMSO, % at 11.1 µM; 35 tested, under 10 active; AID 588496;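 active = compounds that dim the fluorescent label, raw bead signal shifting by over 33 units between lowest and highest dose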
* hit, by the source's call; / = no result given. Hits are enriched below; roughly 2.9% of the tested compounds scored in any of these assays.

SMILES	NadD inh	GRK2 inh	PP1 counter	Granule exo inh	Beta2AR agonist	GRK2 CP1	Aptamer quench SP	others
COc1ccc(C2CC(=O)Oc3cc(C)c(Cl)c(C)c32)cc1 (centres undefined)	-6	1	/	5	2	/	/
COc1ccc(S(=O)(=O)Nc2cccc(S(=O)(=O)N3CCCC3)c2)cc1OC	-4	0	-2	4	4	/	/
Cc1ccc(NC(=O)CN2C(=O)S/C(=C\c3ccc(OCC(=O)O)c(Br)c3)C2=O)cc1	17	3	3	-9	-4	/	/
Cc1ccc(NC(=O)CN(C)C(=O)C2COc3ccccc3O2)cc1 (centres undefined)	-4	0	-4	-1	0	/	/
Cc1ccc(S(=O)(=O)N2CCC(C(=O)NC3CC(C)(C)NC(C)(C)C3)CC2)cc1	-7	2	0	-2	-1	/	/
Cc1ccc(S(=O)(=O)N2CCN(C(=O)COC(=O)CCOc3ccccc3)CC2)c(C)c1	-1	63*	1	-4	-3	-3	100
CCN(CC(=O)Nc1c(F)cccc1F)C(=O)c1cc2ccccc2oc1=O	4	100*	-3	1	-2	1	103
O=c1ccn([C@@H]2O[C@H](CNCc3ccccc3OCc3ccc(Cl)cc3Cl)[C@@H](O)[C@H]2O)c(=O)[nH]1	-10	/	/	0	/	/	/
CCc1nn(CC(=O)N2CC(C)CC(C)C2)c(=O)c2cccn12 (centres undefined)	-8	0	4	-4	0	/	/
Cc1cc2ccccc2n1CCNC(=O)c1cccs1	11	98*	4	-1	-17	81*	88	Aptamer quench=28;FAM quench DR=100
CCNC(=S)NNC(=O)c1cc(-c2cccc(OC)c2)nc2ccccc12	2	2	5	2	2	/	/
Cc1cccc(N(C(=O)c2ccco2)C(C(=O)NC2CCCC2)c2ccco2)c1C (centres undefined)	-11	/	/	-1	5	/	/
CN(Cc1ccccc1)C(=O)CN1CCN(S(=O)(=O)c2ccc(Cl)c(Cl)c2)CC1	3	3	0	-3	-3	/	/
c1ccc2cc(OCCOCCOc3ccc4ccccc4c3)ccc2c1	-3	55*	-1	-5	0	-4	101
CS(=O)(=O)N(Cc1ccccc1)c1ccc(C(=O)Nc2ccccc2C(=O)O)cc1	4	51*	4	-14	-1	-3	96
c1ccc(C2Nc3ccccc3Oc3ccccc32)cc1 (centres undefined)	0	52*	7	6	0	-18	96
COc1ccc(/C=C/C(=O)N(Cc2cccs2)C2CCS(=O)(=O)C2)cc1 (centres undefined)	-3	0	0	-6	0	/	/
Cc1ccccc1-c1ccc(C(=O)NCc2ccccc2)o1	-4	2	5	1	1	/	/
CCn1c(SC(C)C(=O)O)nc2sc3c(c2c1=O)CCC3 (centres undefined)	3	68*	2	2	3	5	100	GRK2 confirm 2=9;FAM quench CP2=101
O=C1CCN(CCc2ccccc2)CCN1[C@H](CSc1ccccc1)c1ccccc1	-3	0	3	10	3	/	/
O=C(CN1CCc2ccccc21)NC(=O)NCc1ccccc1	7	42*	0	-2	4	70*	101	Aptamer quench=11;FAM quench DR=101
COc1cc(S(=O)(=O)n2cnc3ccccc32)ccc1Br	-2	62*	0	0	-12	0	99
Cc1cccc(NC(=S)NC(=O)/C=C/c2ccco2)c1	3	1	3	-2	1	/	/
COc1ccc(OC)c(C2CC(=O)N3CN(c4ccccc4)CSC3=C2C#N)c1 (centres undefined)	9	1	-1	1	0	/	/
COC(=O)c1ccc(CSc2nnc(C)n2N)o1	3	100*	-4	5	-6	/	/	GRK2 confirm 2=-1;FAM quench CP2=111
SMILES	NadD inh	GRK2 inh	PP1 counter	Granule exo inh	Beta2AR agonist	GRK2 CP1	Aptamer quench SP	others
CC(=O)c1cccc(NC(=O)CCS(=O)(=O)c2cccc3nonc23)c1	-5	2	-5	-4	-2	/	/	GRK2 confirm 2=-21;FAM quench CP2=110
COc1cccc(CNC(=O)CCCc2nnc3n(C)c(=O)c4sccc4n23)c1	2	1	6	3	-3	/	/
CC1CCCN(S(=O)(=O)c2ccc(NC(=O)C3CC(=O)N(c4ccccc4)C3)cc2)C1 (centres undefined)	-4	100*	7	7	-1	3	102
N/C(=N\OC(=O)/C=C/c1ccccc1Cl)c1cccnc1	-4	75*	-5	-6	3	-22	98
Cc1nn(C)c(C)c1C(C)NC(=O)c1cc(COc2cncc(Cl)c2)on1 (centres undefined)	1	83*	-3	0	0	3	97
COC(=O)c1sc(NC(=O)COc2cccc(C)c2)nc1C	-3	72*	-1	-6	28	/	/	GRK2 confirm 2=-12;FAM quench CP2=105
Cc1cc(C(=O)CSc2nncn2C)c(C)n1-c1ccccc1	4	2	-7	-3	4	/	/
C[C@H](NC(=O)c1nc[nH]c1C(=O)N[C@@H](CCCCNC(=O)OC(C)(C)C)C(=O)OC(C)(C)C)c1ccccc1	4	3	7	22	4	/	/
O=C(CSc1cn(CCNC(=O)c2cccs2)c2ccccc12)NC1CCCC1	1	0	0	2	23	/	/	GRK2 confirm 2=0;FAM quench CP2=106
Oc1c(Br)cc(Br)cc1C=NCc1ccc(F)cc1	6	41*	-1	31	-3	6	97
C=C(C)C(=O)Nc1cccc(C2=NOC3(C2)C[C@@H](C(N)=O)N(C(=O)/C=C/CC)C3)c1 (some centres undefined)	-1	61*	12	10	0	41*	99	Aptamer quench=11
O=C(COC(=O)/C=C/c1ccco1)Nc1ncc(Cl)cc1Cl	3	60*	-1	1	2	10	100
Cc1cccc(C(=O)NCC(=O)Nc2ccncc2)c1	2	2	-4	-1	-10	/	/
O=C(c1ccc(Cl)cc1)n1c(NCc2ccccc2)n[nH]c1=S	21	65*	2	-2	2	-5	104
O=C(O)COc1ccccc1/C=C1\C(=O)Nc2ccc(Br)cc21	-3	0	0	0	3	/	/
CCOc1ccc(C(=O)c2nc3c(n2O)CCCC3)cc1	-5	25	2	-1	6	-1	104
